Hits are enriched below; roughly 0.9% of the tested compounds scored in any of these assays.
IP6K1 inhibitor = inhibitors of human IP6K1; Q92551; IP6K1 kinase, ADP-Glo luminescence, 2 h; active compounds read low; activity change, % (series mostly up to about 58 µM); 0.81% of 140,000 active; AID 1645851; in the data active = activity change below about -25%
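ADP-Glo luminescence measures ADP made by human IP6K1 during a 2 h RT reaction with ATP/IP6 (mix at 1.3 mM/130 uM); top library doses 57.5 and 19.1 uM final.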
SNCA viab count = reduces viability of HEK-293 SNCA reporter cells; 0.12% of 150,000 active; HEK-293-SNCA-luc viability, GF-AFC fluorescence, 24 h; Potency, µM (doses to about 57.1 µM), actives largely listed as cytotoxic; also: nearly all actives have a fitted effect of over 30% in size
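Cytotoxicity counterscreen: after 24 h compound treatment of genome-edited SNCA-luciferase HEK-293 cells, live-cell protease substrate GF-AFC read by fluorescence after 30 min; activity scaled between DMSO (0%) and medium-only (-100%), curves Hill-fitted.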
SNCA expr inh = inhibitors of alpha-synuclein (SNCA) gene expression; HEK-293 SNCA-luciferase knock-in, luminescence, 24 h; Potency, µM (titrated, usually from 57.2 µM), usual class: inhibitors; 0.17% of 140,000 active; AID 1671194; also: nearly all actives have a fitted effect of over 45% in size
GPT2 inhibitor = inhibitors of human GPT2 alanine aminotransferase. Q8TD30. Recombinant GPT2, coupled pyruvate oxidase/HRP Amplex Red fluorescence. Potency, µM (top dose mostly 57.7 µM), usual class: inhibitors. 0.25% of 100,000 active. AID 1671188; also: nearly all actives have a fitted effect of over 60% in size
Target sequence (Q8TD30 whole entry, looked up): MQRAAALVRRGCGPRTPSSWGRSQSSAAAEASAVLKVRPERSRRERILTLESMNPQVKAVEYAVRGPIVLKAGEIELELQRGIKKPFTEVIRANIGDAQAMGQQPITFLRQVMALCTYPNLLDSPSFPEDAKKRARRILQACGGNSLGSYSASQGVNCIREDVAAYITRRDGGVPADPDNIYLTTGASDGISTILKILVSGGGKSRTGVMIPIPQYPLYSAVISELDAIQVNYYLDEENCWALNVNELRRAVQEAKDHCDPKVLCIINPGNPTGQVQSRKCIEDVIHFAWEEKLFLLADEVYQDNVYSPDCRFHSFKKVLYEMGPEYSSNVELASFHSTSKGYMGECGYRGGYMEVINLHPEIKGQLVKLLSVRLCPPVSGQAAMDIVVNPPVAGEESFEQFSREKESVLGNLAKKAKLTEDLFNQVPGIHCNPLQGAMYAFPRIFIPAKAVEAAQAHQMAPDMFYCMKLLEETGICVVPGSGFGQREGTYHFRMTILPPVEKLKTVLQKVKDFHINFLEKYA
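Fluorescence read-out: pyruvate from GPT2 turnover coupled to pyruvate oxidase, HRP and Amplex Red (0.2mM ThPP, 0.2U/mL PO and HRP, 50uM Amplex final). Substrates 250uM a-KG, 2mM L-alanine; enzyme 10ng/uL; 30 min RT.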
IP6K1 inh cnf = human IP6K1 inhibition, confirmatory. shares compounds with IP6K1 inhibitor. recombinant IP6K1 kinase, ADP-Glo luminescence, 2 h. AID 1645852. Potency, µM (top dose mostly 49 µM), hits mostly inhibitors. 13% of 1,200 active; also: nearly all actives have a fitted effect of over 65% in size
Each line names hits and unclear results; the compound was inactive in the other large screens (follow-up assays come after a bar, where shown). Unless noted, calls follow the shape of the dose curve; as a rule, active = well fitted curve in the direction sought with a large enough effect; inconclusive = small, poorly fitted or top-dose-only effect, or another doubt; inactive = no such curve, though single readings can be large; an effect the other way counts as inactive or inconclusive.

O=C(Nc1ccc2nc3n(c(=O)c2c1)CCCCC3)c1cccc(C(F)(F)F)c1	IP6K1 inhibitor -25.3, SNCA viab count inconclusive (no result: GPT2 inhibitor) | IP6K1 inh cnf inactive
COCCNC(=O)[C@@H](C)C1CC[C@@]2(C)Cc3sc(CSc4ccccc4)nc3[C@@H](C)[C@@H]2[C@H]1O (some centres undefined)	none
CCN(C(=O)CSc1nc(-c2ccccc2)no1)c1cccc(C)c1	IP6K1 inhibitor -43.6, SNCA viab count inconclusive, SNCA expr inh inconclusive (no result: GPT2 inhibitor) | IP6K1 inh cnf inactive
CC1=Nc2cc(C(=O)NCCCN(C)C)ccc2Sc2ccc(Cl)cc21	none
Cc1ccc(/C=C/c2onc(C)c2S(=O)(=O)N2CCC(C(=O)N(CCC(C)C)Cc3ccco3)CC2)cc1	IP6K1 inhibitor -38.1 (no result: GPT2 inhibitor) | IP6K1 inh cnf inactive
CCc1nnc(NC(=O)c2nc(S(C)(=O)=O)ncc2Cl)s1	IP6K1 inhibitor -35, SNCA viab count inconclusive, SNCA expr inh inconclusive (no result: GPT2 inhibitor) | IP6K1 inh cnf inactive
O=C(C1CN(C2CCCCC2)C(=O)N1)N1CCC(c2ccccc2)CC1 (centres undefined)	none
Cc1ccc(-c2ccc3nnc(CNC(=O)Cc4cccs4)n3n2)cc1C	none | IP6K1 inh cnf inactive
Cc1cccc(CN2CCc3nc(N4CCN(c5ccccn5)CC4)ncc3C2)c1	IP6K1 inhibitor -27 (no result: GPT2 inhibitor) | IP6K1 inh cnf inconclusive
Cc1cc(-c2nc3ncccc3[nH]2)c(C)[nH]1	none
CCc1ccccc1N1CC(c2nc3ccccc3n2CCCCOc2ccccc2OC)CC1=O (centres undefined)	none (no result: GPT2 inhibitor)
CCCCN(CC)C(=O)C1CCC(CNS(=O)(=O)c2cccc3nsnc23)CC1 (centres undefined)	IP6K1 inhibitor -30 (no result: GPT2 inhibitor) | IP6K1 inh cnf inactive
O=C(Nc1ccc2oc(-c3ccccc3F)nc2c1)c1ccccc1Cl	IP6K1 inhibitor -49 (no result: GPT2 inhibitor) | IP6K1 inh cnf inconclusive
CN1CCN(Cc2ccc(-c3cnc4[nH]cc(-c5ccc6[nH]ccc6c5)c4c3)cc2)CC1	IP6K1 inhibitor -46.6, GPT2 inhibitor inconclusive (no result: SNCA expr inh) | IP6K1 inh cnf 9.2µM
CCc1ccccc1NC(=O)c1ccc2nc(C(C)C)oc2c1	IP6K1 inhibitor -36 (no result: GPT2 inhibitor) | IP6K1 inh cnf inactive
CCc1noc(-c2cccn3c(CNC(=O)c4cccc(F)c4)nnc23)n1	none
O=C(Nc1ccc(N2CCN(c3ccc(F)cc3)CC2)c(C(=O)O)c1)c1cccs1	IP6K1 inhibitor -26.5 (no result: GPT2 inhibitor) | IP6K1 inh cnf inconclusive
Cc1cc(-n2c(C)nc3ccccc3c2=O)ccc1NC(=O)c1ccc(C)c([N+](=O)[O-])c1	IP6K1 inhibitor -25 (no result: GPT2 inhibitor) | IP6K1 inh cnf inactive
COc1ccc2c3c1C(CO)N(Cc1ccccc1)CC3=CC(C)(C)CO2 (centres undefined)	none (no result: SNCA viab count, SNCA expr inh, GPT2 inhibitor)
Cn1c(CN2CCC3(CCNCC3)C2)cc2ccccc21	none
CN(C)c1cccc(C(=O)N2CCCN(c3cc(-c4ccc(F)cc4)[nH]n3)CC2)c1	none
C=C1CC[C@H]2[C@@](C)(CCC[C@@]2(C)C(=O)O)[C@@H]1CCC(C)CCO (some centres undefined)	none (no result: SNCA expr inh)
CC(=O)c1cccc(Nc2ncnc3c2cnn3C)c1	IP6K1 inhibitor -38 (no result: GPT2 inhibitor) | IP6K1 inh cnf inconclusive
CC(=O)Oc1cccc(O)c1	none
COc1ccccc1Nc1ccnc(N2CCCC(C(=O)N(C)C)C2)n1 (centres undefined)	none
NS(=O)(=O)c1ccc(Nc2nc(OCC3CCCCC3)c3[nH]cnc3n2)cc1	IP6K1 inhibitor -46.7, SNCA viab count inconclusive | IP6K1 inh cnf 4.11µM
COc1ccccc1-n1c(=O)c(C(=O)N2CCN([S+](=O)([O-])c3ccc(C)cc3)CC2)nc2cccnc21	none
C(Cc1noc(C2CNC2)n1)OCC1CC1	SNCA viab count inconclusive, SNCA expr inh inconclusive
CCN(CC1CCN(CCc2ccccc2C)CC1)C(=O)C1C=CCN1 (centres undefined)	none
O=C1Nc2ccc(I)cc2C1=Cc1cc(Br)c(O)c(Br)c1	none (no result: IP6K1 inhibitor)
COc1ccccc1Cn1c(C2CC(=O)N(c3ccccc3OC)C2)nc2ccccc21 (centres undefined)	IP6K1 inhibitor -43.1, SNCA viab count inconclusive (no result: GPT2 inhibitor) | IP6K1 inh cnf inactive
Cc1cc(C)c2nc(C)cc(Nc3cccc(C(=O)O)c3)c2c1	IP6K1 inhibitor -25, SNCA viab count inconclusive (no result: GPT2 inhibitor) | IP6K1 inh cnf inactive
COc1cccc(OC(=O)CSc2nnc(-c3ccc4c(c3)OCO4)o2)c1	IP6K1 inhibitor -32.0, SNCA expr inh inconclusive (no result: GPT2 inhibitor) | IP6K1 inh cnf inconclusive
COc1ccccc1CNC(=O)c1ccc2c(c1)nc(C)n2-c1cccc(C)c1	IP6K1 inhibitor -25.6 (no result: GPT2 inhibitor) | IP6K1 inh cnf inactive
O=c1[nH]c(N2CCOCC2)nc2c1CCN(Cc1cccc(C(F)(F)F)c1)CC2	none
Cc1ccc(-c2noc([C@@H]3Cc4nc[nH]c4CN3Cc3ccccc3)n2)cc1	SNCA expr inh inconclusive
O=C(Nc1cc(F)cc(F)c1)c1cnc(-c2ccc(F)cc2)nc1-c1ccncc1	SNCA viab count inconclusive
Cc1ccsc1/C=C/C1=NCCCN1C	IP6K1 inhibitor -33.3, GPT2 inhibitor inconclusive | IP6K1 inh cnf inactive
Cc1ccccc1C(=O)Nc1cccc(-c2nc3cccnc3s2)c1	IP6K1 inhibitor -29 (no result: GPT2 inhibitor) | IP6K1 inh cnf inconclusive
CCC(=O)N1CCc2cc(Br)cc(S(=O)(=O)CCC(=O)N3CCN(c4ccc(OC)cc4)CC3)c21	none (no result: GPT2 inhibitor)
COc1ccccc1Nc1ccnc(N2CCCC(C(=O)NCc3cccc(F)c3)C2)n1 (centres undefined)	none
Cc1cc(C)n2nc(C(=O)N3CCC(Cc4cccc(C(N)=O)c4)C3)nc2n1 (centres undefined)	none
Cc1ccccc1NC(=O)Cn1nc(-c2ccc(F)cc2)c2cnc3ccccc3c21	none (no result: GPT2 inhibitor)
Cc1ccccc1NC(=O)CCn1nc(-c2ccccc2)c2ccccc2c1=O	IP6K1 inhibitor -25 (no result: GPT2 inhibitor) | IP6K1 inh cnf inactive
c1ccc(CN(C2COC2)[C@@H]2C[C@@H]3CO[C@H](c4ccccc4)C[C@@H]3C2)cc1	none (no result: SNCA viab count, SNCA expr inh, GPT2 inhibitor)
COc1ccc2c(c1)C(CN1CCN(c3ccc4oc(C(=O)O)cc4c3Cl)CC1)=CC(C)(C)CO2	IP6K1 inhibitor -73.9 (no result: SNCA viab count, SNCA expr inh, GPT2 inhibitor) | IP6K1 inh cnf inactive
CN(C)C(=O)N1C2CCC1CN(c1ccc(C(F)(F)F)cc1)C2	IP6K1 inhibitor -27, SNCA expr inh inconclusive | IP6K1 inh cnf inconclusive
CC(C)CC(NC(=O)C1=NNC(=O)CC1)c1nnc2n1CCNCC2 (centres undefined)	IP6K1 inhibitor -39.7 | IP6K1 inh cnf inactive
CCC(C(=O)NCc1ccccc1OC)n1nc(C)n2c(cc3sccc32)c1=O (centres undefined)	IP6K1 inhibitor -84.8 (no result: GPT2 inhibitor) | IP6K1 inh cnf inactive
CCOC(=O)c1csc(Nc2ccc(Cl)cc2)n1	IP6K1 inhibitor -27, GPT2 inhibitor inconclusive (no result: SNCA expr inh) | IP6K1 inh cnf inconclusive
COc1ccc(N2CCN(CC(O)COc3ccccc3C(C)(C)C)CC2)cc1 (centres undefined)	IP6K1 inhibitor -27, SNCA expr inh inconclusive (no result: GPT2 inhibitor) | IP6K1 inh cnf inconclusive
C[C@]1(C2CCCC2)Cc2cc(OCC(=O)O)c(Cl)c(Cl)c2C1=O	IP6K1 inhibitor -41.8 (no result: SNCA expr inh) | IP6K1 inh cnf 7.31µM
CC(=O)NCCc1nc2ccccc2n1CCCCOc1ccc(Cl)cc1	SNCA expr inh inconclusive (no result: GPT2 inhibitor)
COCC(=O)N1Cc2ccccc2OC2(CCN(C(C)C)CC2)C1	none

Compound activity as filed in PubChem.
